# Experimental data: the supplement of paper PMC11732987, “Enantioselective OTUD7B fragment discovery through chemoproteomics screening and high-throughput optimisation” (Communications Chemistry, 2025)
# Target: T1, USP8 (UniProt P40818)
# T1 sequence (whole entry): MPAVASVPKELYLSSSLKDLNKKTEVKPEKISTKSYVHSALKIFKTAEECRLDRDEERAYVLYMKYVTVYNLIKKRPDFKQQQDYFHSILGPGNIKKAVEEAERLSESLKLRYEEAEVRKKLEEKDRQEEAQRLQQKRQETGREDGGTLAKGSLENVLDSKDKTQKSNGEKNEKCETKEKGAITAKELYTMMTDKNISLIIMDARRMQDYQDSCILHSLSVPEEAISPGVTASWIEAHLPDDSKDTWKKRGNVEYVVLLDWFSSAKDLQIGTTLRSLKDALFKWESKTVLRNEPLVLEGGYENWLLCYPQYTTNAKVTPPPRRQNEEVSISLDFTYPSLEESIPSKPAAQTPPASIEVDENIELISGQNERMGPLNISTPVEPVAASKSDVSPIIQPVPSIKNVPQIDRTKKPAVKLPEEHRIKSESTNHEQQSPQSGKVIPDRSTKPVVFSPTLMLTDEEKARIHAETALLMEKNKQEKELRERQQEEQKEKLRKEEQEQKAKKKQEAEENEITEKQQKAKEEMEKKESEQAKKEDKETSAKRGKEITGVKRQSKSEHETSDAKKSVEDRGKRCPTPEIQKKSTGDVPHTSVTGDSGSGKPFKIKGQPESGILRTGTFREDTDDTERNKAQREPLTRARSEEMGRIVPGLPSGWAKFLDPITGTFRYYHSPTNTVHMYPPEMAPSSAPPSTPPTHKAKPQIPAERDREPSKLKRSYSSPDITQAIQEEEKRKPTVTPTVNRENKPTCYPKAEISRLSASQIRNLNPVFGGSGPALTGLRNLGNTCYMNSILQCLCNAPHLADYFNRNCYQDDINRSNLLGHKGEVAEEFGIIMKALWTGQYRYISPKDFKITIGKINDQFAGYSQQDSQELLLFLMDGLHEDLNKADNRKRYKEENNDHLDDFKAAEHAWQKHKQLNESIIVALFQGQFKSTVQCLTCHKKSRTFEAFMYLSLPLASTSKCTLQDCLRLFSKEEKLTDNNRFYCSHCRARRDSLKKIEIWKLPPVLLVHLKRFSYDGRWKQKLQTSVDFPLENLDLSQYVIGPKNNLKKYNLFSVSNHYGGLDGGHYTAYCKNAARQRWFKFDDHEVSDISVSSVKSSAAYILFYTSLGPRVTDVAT
# Assay: log2 ratio of Biotin-Ahx-Ub-VS probe labelling (fragment/DMSO); higher = less target engagement (more negative = stronger competition), active = hit call of the paper (q ≤ 0.05, log2 ratio ≤ -1)
# Settings: compound concentration: 200 uM; treatment time: 3 h
# Summary of the method: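 The table lists average log2 ratios of fragment over vehicle, from an unpaired t-test on global-median-normalised Spectronaut label-free quantities. Proteins with ≥2 unique peptides were used. Samples were HEK293T lysate (495 µg) treated in triplicate with fragment at 200 µM or vehicle for 3 h, then with Biotin-Ahx-Ub-VS (0.5 µM final) for 1 h, with labelled DUBs NeutrAvidin-enriched and run by diaPASEF LC-MS/MS.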
row,Structure (SMILES),log2 ratio of Biotin-Ahx-Ub-VS probe labelling
1,O=C(CCl)Nc1ccc(F)cc1Cl,-0.165 (inactive)
2,O=C(CCl)Nc1cccc2ncccc12,-0.176 (inactive)
3,O=C(CCl)NC(Cn1ccccc1=O)c1ccccc1 (centres undefined),-0.0535 (inactive)
4,Cc1n[nH]c(=O)c2c(NC(=O)CCl)oc(C)c12,-0.29 (inactive)
5,Cc1ccc(-c2nnc(C)[nH]2)c(NC(=O)CCl)c1,0.112 (inactive)
6,Cc1ccc(C)c(Oc2ccc(CNC(=O)CCl)cn2)c1.Cl,-0.519 (inactive)
7,Cc1nc(CN2CCCN(C(=O)CCl)CC2)no1.Cl,0.237 (inactive)
8,N#Cc1ccc(CNC(=O)CCl)cc1,-0.338 (inactive)
9,CC(C)n1nccc1NC(=O)CCl,-0.493 (inactive)
10,CC(NC(=O)CCl)c1ccc2[nH]ncc2c1 (centres undefined),-0.403 (inactive)
11,Cl.O=C(CN1CCN(C(=O)CCl)CC1)Nc1ccc(F)cc1,0.234 (inactive)
12,CC(NC(=O)CCl)c1cnn(C2CC2)c1 (centres undefined),-0.373 (inactive)
13,NC(=O)C(Cc1ccccc1)NC(=O)CCl (centres undefined),-0.047 (inactive)
14,O=C(CCl)NC1CCN(C(=O)C2CCCCC2)CC1,0.139 (inactive)
15,Cc1cc(Cl)ccc1NC(=O)CCl,0.0468 (inactive)
16,COc1ccc(Cl)cc1NC(=O)CCl,-0.171 (inactive)
17,O=C(CCl)Nc1nnc(CC(F)(F)F)o1,-0.263 (inactive)

row,Structure (SMILES),log2 ratio of Biotin-Ahx-Ub-VS probe labelling
1,O=C(CCl)N(C1=CCCCC1)C1CC1,-0.00831 (inactive)
2,Cc1ccc(CN(CCO)C(=O)CCl)cc1,-0.664 (inactive)
3,CC(NC(=O)CCl)c1cccc2ccccc12 (centres undefined),-0.651 (inactive)
4,O=C(CCl)N1CCCCC12CCOCC2,-0.237 (inactive)
5,Cl.Cn1ncc2c1CCCC2NC(=O)CCl (centres undefined),0.0774 (inactive)
6,COCC[C@@H](NC(=O)CCl)c1ccccc1,-0.0978 (inactive)
7,CN(C(=O)CCl)c1nc2ccccc2s1,-0.0186 (inactive)
8,O=C(CCl)N1CCC(C(=O)N2CCCCCC2)CC1,-0.0368 (inactive)
9,O=C(CCl)N1CCOC2(CCC2)CC1,-0.275 (inactive)
10,O=C(CCl)NCCC1=CCCCC1,0.244 (inactive)
11,O=C(CCl)N(C1CCCC1)C1CCS(=O)(=O)C1 (centres undefined),0.0542 (inactive)
12,Cc1noc(N2CCN(C(=O)CCl)CC2)n1.Cl,-0.307 (inactive)
13,COc1ccccc1C(C)NC(=O)CCl (centres undefined),-0.576 (inactive)
14,O=C(CCl)N(Cc1ccsc1)C1CC1,0.0752 (inactive)
15,O=C(CCl)N1CCC(S(=O)(=O)c2ccc(F)cc2)CC1,-0.0595 (inactive)
16,Cc1nc(CN2CCN(C(=O)CCl)CC2)cs1,-0.444 (inactive)
17,O=C(CCl)N1CC2(CCOCC2)C1,0.147 (inactive)
